Compound activity: PubChem BioAssay, National Center for Advancing Translational Sciences (NCATS)
Only some compounds are listed: those with a hit (about 7.5% of all), similar ones and a draw of the others.
Rab9 promoter act: qHTS Assay for Rab9 Promoter Activators | Huh7 Rab9 promoter-luciferase reporter, luminescence, 24 h | Potency, µM (series often up to 9.22 µM), without a hit: at the highest dose activation, negative = inhibition, most hits filed as activators | 320,000 tested, 2.8% active | AID 485297, 2010; note: % of control where 0% means no effect; nearly all actives have a fitted effect of over 60% in size
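Huh7 cells stably carrying a Rab9 promoter-luciferase reporter, 1500 cells per well in OP-MEM I with 10% FBS, treated with compound 24 hours at 37C. Luciferase activity read by luminescence after 10 minutes with Amplite reagent.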
ELG1 genotoxic: qHTS screen for small molecules that induce genotoxicity in human embryonic kidney (HEK293T) cells expressing luciferase-tagged ELG1; AID 504466, 2011; Potency, µM (series often up to 46 µM), for inactives: top-dose activity change, positive = activation, actives largely listed as activators; HEK293T ELG1-luciferase reporter, luminescence, 16 h; 330,000 tested, 1.3% active; note: % of control where 0% means no effect; nearly all actives have a fitted effect of over 60% in size
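Reporter readout depends on ELG1 protein level, which increases with genetic stress. After 16 hr compound exposure at 37 °C, luciferase activity was quantified using ONE-Glo.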
FLuc counter: qHTS profiling assay for firefly luciferase inhibitor/activator using purifed enzyme and Km concentrations of substrates (counterscreen for miR-21 project). AID 588342, 2011. purified FLuc, Km substrates, luminescence inhibition. 360,000 tested, 6.9% active. Potency, µM (top dose mostly 57.5 µM), without a hit: top-dose activity change, negative = inhibition, actives largely listed as inhibitors. Luciferin 4-monooxygenase (Photinus pyralis), P08659;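 note: plate controls were vehicle for no effect and reference inhibitor for full effect; nearly all actives have a fitted effect of over 55% in size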
Target sequence (P08659 whole entry, looked up): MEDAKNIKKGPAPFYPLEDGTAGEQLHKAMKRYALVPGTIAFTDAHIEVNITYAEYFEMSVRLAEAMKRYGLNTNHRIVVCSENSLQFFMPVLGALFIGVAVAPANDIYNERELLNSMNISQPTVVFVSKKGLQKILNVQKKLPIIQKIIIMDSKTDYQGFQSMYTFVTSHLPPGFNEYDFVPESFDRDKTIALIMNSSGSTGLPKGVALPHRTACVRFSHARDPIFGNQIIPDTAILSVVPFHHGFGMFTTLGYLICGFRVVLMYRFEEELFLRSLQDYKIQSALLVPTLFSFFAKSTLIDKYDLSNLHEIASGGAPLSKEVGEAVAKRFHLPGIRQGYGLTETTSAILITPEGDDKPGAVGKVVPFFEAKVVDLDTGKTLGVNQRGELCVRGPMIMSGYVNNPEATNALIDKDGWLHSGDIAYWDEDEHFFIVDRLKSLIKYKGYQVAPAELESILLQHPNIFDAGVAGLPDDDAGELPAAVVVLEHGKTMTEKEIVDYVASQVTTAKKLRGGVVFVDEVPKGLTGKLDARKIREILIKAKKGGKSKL
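Biochemical qHTS of compounds, final roughly 60 µM downward over six points, against 10 nM purified firefly luciferase using Km concentrations of substrates (10 uM D-luciferin, 10 uM ATP) in Tris acetate pH 7.5 buffer; luminescence output.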
NPC1 promoter act: qHTS Assay for NPC1 Promoter Activators; Huh7 NPC1 promoter luciferase reporter, 24 h; Potency, µM (titrated, usually from 9.22 µM), inactives show top-dose activation, hits mostly activators; 320,000 tested, 2.4% active; AID 485313, 2010; note: % of control where 0% means no effect; nearly all actives have a fitted effect of over 60% in size
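Readout is luciferase luminescence, reflecting NPC1 promoter activation in stably transfected Huh7 cells after 24 h compound exposure at 37 °C in reduced-serum medium with 10% FBS.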
SMN2 splice enh: qHTS Assay for Enhancers of SMN2 Splice Variant Expression. HEK293 SMN2-luciferase splicing reporter, luminescence, 30-36 h. 210,000 tested, 2.8% active. Potency, µM (doses to about 46.1 µM), without a hit: top-dose activity change, positive = activation, actives largely listed as activators; note: % of control where 0% means no effect; nearly all actives have a fitted effect of over 55% in size
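HEK293 cells carry an SMN2 minigene-luciferase reporter in which exon 7 inclusion puts luciferase in frame. Cells were seeded at 2000 cells/well, attached for 10-12 hours, then exposed to compounds for 30-36 hours at 37C before ONE-Glo luminescence.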
* marks the source's active call; other numbers are inactive results; ? = inconclusive; · = no result shown; [ ] = dose if it differs, or a comment. Calls come from the whole dose curve; as a rule, active = well fitted curve in the direction sought with a large enough effect; inconclusive = small, poorly fitted or top-dose-only effect, or another doubt; inactive = no such curve, though single readings can be large; an effect the other way counts as inactive or inconclusive. Potency is the fitted concentration of half-maximal effect.

SMILES | Rab9 promoter act | ELG1 genotoxic | FLuc counter | NPC1 promoter act | SMN2 splice enh
CCn1c2ccc(Cl)cc2c2nc3ccccc3nc21 | 6.7% | 0.4% | ? | -4.5% | -11.3%
Oc1ccc(Br)cc1/C=N/N1CCCCC1 | 4.47µM* | ? | 9.53µM* | ? | 17.3%[1.84 µM]
O=C(c1cc2ccccc2o1)N(Cc1nnc(-c2ccccc2Cl)o1)C1CC1 | -0.9% | 20.6µM* | 30.1µM* | -1.6% | ·
O=C(Nc1ccc(N2CCOCC2)c(Cl)c1)c1ccccc1Cl | ? | ? | 26.9µM* | 25.7% | ·
O=C(/C=C/c1ccccc1)NCc1cccnc1 | 18.4% | 6.3% | -2.3% | -0.8% | ·
Cc1nnc(SCC(=O)Nc2sc3c(c2C#N)CCCCC3)n1N | 18.7% | ? | 21.3µM* | 25.8% | 16.9%
C=CCn1c(=O)c2ccccc2n2c(SCC(=O)Nc3sc(C)c(CC)c3C(=O)OCC)nnc12 | -1.7% | -0.7% | 2.2% | -2.0% | -22.6%
CC(C)(C)c1ccc(OCC(=O)N/N=C/c2ccc(N3CCOCC3)cc2)cc1 | -8.6% | 0.3% | 5.36µM* | -0.2% | -1.9%
CN(Cc1ccc(F)cc1)C(=O)CCc1nnc(-c2ccccc2)o1 | ? | ? | 16.9µM* | ? | ·
C=CCn1c(SCc2ccccc2)nc2scc(-c3ccc(C)o3)c2c1=O | -6.9% | -1.9% | 0.8% | 0.2% | -8.3%
CC1(c2cccc(Br)c2)NC(=O)N(CC(=O)NCC2CCCO2)C1=O (configuration not stated) | -0.5% | -2.6% | 2.1% | -3.5% | ·
O=[N+]([O-])c1ccc2nc(/C=C/c3ccc(Cl)cc3)[nH]c2c1 | ? | -0.6% | 5.36µM* | ? | 20.8%
COc1cc(/C=C(\C#N)c2nc(-c3cc4ccccc4oc3=O)cs2)ccc1O | -7.4% | 4.5% | 0.1% | -0.4% | -17.4%
COc1ccc(C(=O)NCC(c2ccco2)N2CCc3ccccc3C2)cc1 (configuration not stated) | -1.7% | 0.8% | -7.3% | -1.1% | ·
O=C(Nc1cc(Br)c(O)c(Br)c1)c1cccc(NC(=O)c2ccco2)c1 | 1.1% | -8.7% | 10.7µM* | -2.3% | ·
Cc1ccc2nc(C3CCCN(C(=S)Nc4cccc(C)c4C)C3)[nH]c2c1 (configuration not stated) | -3.3% | -2.7% | ? | -2.4% | -12.3%
COc1cccc(C(=O)Nc2ccc(C)cc2)c1 | 1µM* | 1.84µM* | 6.01µM* | 1.41µM* | 11.2µM*
Cc1ccc(C(C)NC(=O)c2ccc3c(c2)OCCO3)cc1C (configuration not stated) | -0.9% | -4.0% | 1.5% | -8.7% | ·
Cc1ccccc1Nc1nnc(SCc2nc3ccccc3c(=O)[nH]2)s1 | -4.7% | 1.3% | -2.3% | -3.4% | 4.1%
O=C(O)/C=C/c1ccc(OCc2cccc(F)c2)cc1 | -2.0% | 26.2% | 16.9µM* | 1.0% | ·
Cn1c(CCNC(=O)c2ccco2)nc2cc(NC(=O)c3ccccc3)ccc21 | ? | 15.1% | 16.9µM* | ? | ·
CCCc1nnc(SCC(=O)Nc2ccc(OC)cc2)o1 | -4.6% | 7.6% | 5.1% | 0.1% | ·
CCOC(=O)CNC(=O)CSc1nnc(NC(=O)c2ccc(S(=O)(=O)N3CCOCC3)cc2)s1 | 0.2% | 2.9% | ? | -2.3% | ·
CN(C)C(=O)c1cc(C(=O)c2ccc(Cl)cc2Cl)c[nH]1 | ? | 15.4% | 15.1µM* | ? | ·
O=C(CCSCc1cnn(-c2ccccc2)c1-n1cccc1)NCc1ccccc1Cl | · | · | -16.5% | · | ·
SMILES | Rab9 promoter act | ELG1 genotoxic | FLuc counter | NPC1 promoter act | SMN2 splice enh
CCN(C(=O)Cn1c(=O)oc2cc(S(=O)(=O)N3CCOCC3)ccc21)c1ccccc1 | 2.3% | -2.6% | -0.7% | -3.3% | ·
c1cncc(CN=C2Nc3ccccc3CS2)c1 | 0.9% | -1.2% | -2.2% | 6.1% | 6.7%
CCCCCSc1nnc(-c2ccc(Br)cc2)o1 | · | · | 12µM* | · | 0.3%
S=C(c1ccc(-c2cc(Cl)ccc2Cl)o1)N1CCCCC1 | -3.7% | -2.9% | 16.9µM* | 3.1% | -36.0%
COc1cc2cc(C(=O)O)n(C)c2c(OC)c1OC | -6.8% | 3.1% | 4.5% | 0.7% | -2.7%
O=C(O)Cc1sc(Nc2cccc3ccccc23)nc1-c1ccccc1 | 1.4% | 1.6% | 23.9µM* | 6.3% | ·
